Inhibition data for 5 compounds are collected here from PubChem BioAssay AID651744 (Broad Institute, 2012).

For orientation: inhibition means the relative decrease from the control value, in per cent.

The structures appear in SMILES notation. Out of some 5,600 compounds screened, about 3,100 (55%) were called active. Another 3% or so got no clear call; they are omitted. The set was probably picked from earlier hits. Not all results are given here. Values without a mark were called inactive.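 The calls were made as follows: active = mean loss of cell viability signal at or above a set limit, and enough replicates individually reaching it; inconclusive = meets only the mean limit or only the replicate share; inactive = meets neither condition.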

A short description of the experiment: NIH/3T3 fibroblast cytotoxicity, confirmation, cytotoxicity control, cell-based, cherry-pick, single point, set 2 (AID 651744).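 Also: 0% = median of neutral control wells and 100% = median of positive control wells.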 As to conditions: NIH/3T3 viability, CellTiter-Glo ATP luminescence, 90 h; at 24.9 µM; stronger effect = higher value.
For the compound `COc1ccc(-c2ccc([C@H]3[C@H](CO)N4CCCCN(C(=O)Cc5ccncc5)C[C@@H]34)cc2)cc1`, the inhibition was 18.4%.

Take `COc1ccc(C#Cc2ccc([C@H]3[C@H](CO)N4CCCCN(C(=O)Cc5ccccc5)C[C@@H]34)cc2)cc1`: the inhibition was 106% (active).

On to `O=C(Cc1cccnc1)N1CCCCN2[C@@H](CO)[C@H](c3ccc(C#CC4CCCC4)cc3)[C@@H]2C1`, for which the inhibition was 105% (active).

For the compound `C/C=C/c1ccc([C@H]2[C@H](CO)N3CCCCN(C(=O)Cc4ccncc4)C[C@@H]23)cc1`, the inhibition was 3.85%.

As for `O=C(Cc1ccccn1)N1CCCCN2[C@@H](CO)[C@@H](c3ccc(C#Cc4ccccc4)cc3)[C@@H]2C1`, the inhibition is 103% (active).
